Results filed as inconclusive are left out. A call without a number means that no potency is given here. The source made the active and inactive calls. Unless noted, calls come from the whole dose curve; as a rule, active = well fitted curve in the direction sought with a large enough effect in the repeat runs; inconclusive = weak or mixed curves; inactive = no such curve, though single readings can be large; an effect the other way counts as inactive or inconclusive.
Columns and labels:
[1] = qHTS assay for small molecules that induce genotoxicity in human embryonic kidney cells expressing luciferase-tagged ATAD5 (AID 651632); note: nearly all actives have a fitted effect of over 15% in size
Outline: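 Cells were seeded at 2,000 per well, dosed with compound, and incubated 16 hr at 37C in 5% CO2. Luciferase activity was then quantified after a 30 min room-temperature incubation with Amplite.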

[2] = qHTS assay for small molecules that induce genotoxicity in human embryonic kidney cells expressing luciferase-tagged ATAD5 - cell viability (AID 651634; calls by dose curve; note: nearly all actives have a fitted effect of over 25% in size; note: potency is the fitted concentration of half-maximal effect)
Outline: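 Cells (HEK293T, luciferase-tagged ATAD5) are seeded at 2,000 per well, dosed with compound or DMSO vehicle, and incubated 15.5 hr at 37C and 5% CO2. CellTiter-Fluor is added for 30 min before fluorescence is measured.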

[3] = qHTS assay for small molecule disruptors of the mitochondrial membrane potential - cell viability (AID 720634; calls by dose curve;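 note: human HepG2 liver cancer cells; nearly all actives have a fitted effect of over 20% in size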)
Outline: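 Cytotoxicity was measured by ATP quantitation in HepG2 wells that had first been treated with compound for 1 hr and stained with m-MPI dye; CellTiter-Glo incubation was 30 min at room temperature.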

[4] = qHTS assay to test for compound auto fluorescence at 590 nm (red) in HepG2 cells (AID 720674)
Outline: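 HepG2 cells, 2,000 per well in MEM with 10% FBS, attached overnight at 37 C, then got 23 nL compound or DMSO. After 1 hr at 37 C, 5% CO2, red fluorescence was read at 540/590 nm against Rose Bengal sodium as reference.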

[5] = qHTS assay to test for compound auto fluorescence at 535 nm (green) in HepG2 cells (AID 720675)
[6] = qHTS assay to test for compound auto fluorescence at 460 nm (blue) in HEK293 cells (AID 720678)
Outline: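 Intrinsic compound fluorescence is recorded in live HEK293 cultures after overnight incubation at 37C, 5% CO2, using excitation 405 nm and emission 460 nm. Values are referenced to triamterene.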

[7] = qHTS assay to test for compound auto fluorescence at 590 nm (red) in HEK293 cells (AID 720679)
Outline: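 Red autofluorescence, HEK293 cells: 2,000 cells/well; attach 4-5 hr 37C; add 23 nL cpd or DMSO; incubate o/n 37C 5% CO2; read Ex540/Em590; Rose Bengal sodium reference.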

[8] = qHTS assay to test for compound auto fluorescence at 535 nm (green) in HEK293 cells (AID 720680); note: potency is the fitted concentration of half-maximal effect
[9] = qHTS assay to test for compound auto fluorescence at 460 nm (blue) in HEK293 cell free culture (AID 720681)
Outline: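 Compounds were added to cell-free DMEM with 10% FBS and fluorescence read directly. The blue channel used 405 nm excitation and 460 nm emission, with triamterene as the reference fluorophore.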

[10] = qHTS assay to test for compound auto fluorescence at 535 nm (green) in HEK293 cell free culture (AID 720682); note: potency is the fitted concentration of half-maximal effect
Outline: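 Cell-free medium (DMEM, 10% FBS) receives compound or DMSO by pintool. Plate read directly at Ex 485/Em 535 nm. Signal converted to fluorescein equivalency.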

[11] = qHTS assay to test for compound auto fluorescence at 590 nm (red) in HEK293 cell free culture (AID 720683)
Outline: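 Cell-free wells of DMEM with 10% FBS received compound, and intrinsic fluorescence was read at excitation/emission 540/590 nm. Values expressed as equivalence to Rose Bengal sodium.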

[12] = qHTS assay to test for compound auto fluorescence at 590 nm (red) in HepG2 cell free culture (AID 720684)
Outline: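 Rose Bengal sodium served as the reference for red signal. Test compounds were dispensed into serum-containing MEM (10% FBS) without cells, and plates were read at 540/590 nm.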

[13] = qHTS assay to test for compound auto fluorescence at 460 nm (blue) in HepG2 cell free culture (AID 720685)
Outline: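 Cell-free plates of MEM plus 10% FBS received 23 nL compound or DMSO vehicle; blue-channel (405/460 nm) intensity scored against triamterene as reference fluorophore.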

[14] = qHTS assay to test for compound auto fluorescence at 535 nm (green) in HepG2 cell free culture (AID 720686); note: potency is the fitted concentration of half-maximal effect
[15] = qHTS assay to test for compound auto fluorescence at 460 nm (blue) in HepG2 cells (AID 720687)
Outline: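 HepG2 cells in MEM with 10% FBS, attached overnight at 37 C, were exposed to compound or DMSO for 1 hr at 37 C, 5% CO2. Blue fluorescence was read at 405/460 nm, with triamterene as reference fluorophore.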

[16] = biological target: Glucocorticoid receptor (Homo sapiens) (UniProt P04150); assay: qHTS assay to identify small molecule agonists of the glucocorticoid receptor (GR) signaling pathway (AID 720691; active = well fitted activation curve with a large enough effect in the signal ratio in the repeat runs, not every such curve was filed as active; the % refers to the signal ratio); conditions: GR-bla HeLa, beta-lactamase reporter ratio, 18 h; activation: at 62.4 µM (top of the series)
Chain of Glucocorticoid receptor (Homo sapiens) (P04150 whole entry, looked up): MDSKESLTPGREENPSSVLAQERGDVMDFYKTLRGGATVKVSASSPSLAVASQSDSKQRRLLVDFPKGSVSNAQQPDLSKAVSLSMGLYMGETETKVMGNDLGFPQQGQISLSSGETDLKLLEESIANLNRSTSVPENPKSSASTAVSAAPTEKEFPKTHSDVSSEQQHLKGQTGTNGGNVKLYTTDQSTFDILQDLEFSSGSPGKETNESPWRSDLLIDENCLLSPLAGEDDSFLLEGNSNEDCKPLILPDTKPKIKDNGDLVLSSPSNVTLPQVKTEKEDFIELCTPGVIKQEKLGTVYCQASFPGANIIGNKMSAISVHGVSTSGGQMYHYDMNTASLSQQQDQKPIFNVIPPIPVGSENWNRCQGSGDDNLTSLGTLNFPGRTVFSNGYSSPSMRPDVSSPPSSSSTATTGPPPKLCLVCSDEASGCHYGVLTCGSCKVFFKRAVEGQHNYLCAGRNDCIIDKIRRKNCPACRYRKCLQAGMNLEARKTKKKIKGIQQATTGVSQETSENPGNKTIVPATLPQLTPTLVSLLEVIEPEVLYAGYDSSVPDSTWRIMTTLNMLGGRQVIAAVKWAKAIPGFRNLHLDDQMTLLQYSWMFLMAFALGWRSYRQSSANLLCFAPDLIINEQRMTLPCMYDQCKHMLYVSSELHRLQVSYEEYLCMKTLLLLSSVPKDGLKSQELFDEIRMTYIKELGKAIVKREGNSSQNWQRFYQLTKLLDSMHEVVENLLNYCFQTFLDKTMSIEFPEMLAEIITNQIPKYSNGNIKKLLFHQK
Outline: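 Steps: seed GR-bla HeLa cells, incubate 4 h at 37 C/5% CO2; pin-transfer DMSO-dissolved compounds; incubate 18 h at 37 C; add LiveBLAzer B/G FRET substrate; after 2 h at room temperature, measure fluorescence.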

[17] = qHTS assay for small molecule disruptors of the mitochondrial membrane potential (AID 720635); note: potency is the fitted concentration of half-maximal effect
Outline: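 HepG2 cells exposed to compound 1 hr at 37C, then Mito-MPS dye 30 min. Ratio read of aggregate (540/590 nm) versus monomer (490/535 nm) fluorescence.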

[18] = qHTS assay for small molecule agonists of the p53 signaling pathway - cell viability (AID 651633; calls by dose curve; note: nearly all actives have a fitted effect of over 30% in size; note: potency is the fitted concentration of half-maximal effect)
Outline: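 p53RE-bla cells were treated with compound for 16 hours at 37 C. Cytotoxicity was then measured as CellTiter-Glo luminescence after 30 min at room temperature.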

[19] = biological target: Glucocorticoid receptor (Homo sapiens) (UniProt P04150); assay: qHTS assay to identify small molecule antagonists of the glucocorticoid receptor (GR) signaling pathway (AID 720692; active = well fitted inhibition curve with a large enough effect in the signal ratio in the repeat runs, not every such curve was filed as active; the % refers to the signal ratio)
Outline: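 Antagonism was scored as loss of dexamethasone-driven (5 nM final) reporter signal in HeLa cells bearing a glucocorticoid response element–beta-lactamase construct, after 18 h compound exposure at 37 C and 2 h FRET substrate loading.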
Tags give direction and shape of the fitted curve or compound fluorescence and quenching.

SMILES	Potency [1]	Potency [2]	Potency [3]	Potency [4]	Potency [5]	Potency [6]	Potency [7]	Potency [8]	Potency [9]	Potency [10]	Potency [11]	Potency [12]	outcome [13]	Potency [14]	outcome [15]	Potency [16]	Potency [17]	Potency [18]	Potency [19]
CCC(=O)c1ccc2c(c1)N(CCCN1CCN(CCO)CC1)c1ccccc1S2	inactive	26.6 µM (active)	inactive	inactive	inactive	inactive	inactive	inactive	inactive	inactive	inactive	inactive	inactive	inactive	inactive				
Cc1ccccc1				inactive	inactive	inactive	inactive	inactive	inactive	inactive	inactive	inactive	inactive	inactive	inactive				
CC1(C)S[C@@H]2[C@H](NC(=O)C3(N)CCCCC3)C(=O)N2[C@H]1C(=O)O		inactive	inactive	inactive	inactive	inactive	inactive	inactive	inactive	inactive	inactive	inactive	inactive	inactive	inactive	inactive			
COc1ccc(C[C@H](C)NC[C@@H](O)c2ccc(O)c(NC=O)c2)cc1			inactive	inactive	inactive	inactive	inactive	inactive	inactive	inactive	inactive	inactive	inactive	inactive	inactive	inactive			
CCC[C@@]1(CCc2ccccc2)CC(O)=C([C@H](CC)c2cccc(NS(=O)(=O)c3ccc(C(F)(F)F)cn3)c2)C(=O)O1		inactive	inactive	inactive	inactive	inactive	inactive	inactive	inactive	inactive	inactive	inactive	inactive	inactive	inactive	inactive	23.7 µM (active)		
CC(C)(C)C1(O)CCN2CC3c4ccccc4CCc4cccc(c43)C2C1 (configuration not stated)		inactive	inactive	inactive	inactive		inactive	inactive	inactive	inactive	inactive	inactive	inactive	inactive	inactive	inactive		13.3 µM (active)	
CNC(C)CCC=C(C)C (configuration not stated)		inactive	inactive	inactive	inactive		inactive	inactive	inactive	inactive	inactive	inactive	inactive	inactive	inactive		inactive	inactive	
C[C@H](CSC(=O)c1ccccc1)C(=O)N1C[C@@H](Sc2ccccc2)C[C@H]1C(=O)O		inactive	inactive	inactive	inactive	inactive	inactive	inactive	inactive	inactive	inactive	inactive	inactive	inactive	inactive	inactive		inactive	inactive
Cc1cc2nc3c(=O)[nH]c(=O)nc-3n(C[C@H](O)[C@H](O)[C@H](O)COP(=O)(O)OP(=O)(O)OC[C@H]3O[C@@H](n4cnc5c(N)ncnc54)[C@H](O)[C@@H]3O)c2cc1C			inactive	inactive		inactive	inactive	22.4 µM [fluorescent] (active)		15.8 µM [fluorescent] (active)	inactive	inactive	inactive	12.6 µM [fluorescent] (active)	inactive	inactive		inactive	
CO[C@@H]1[C@@H](O[C@@H]2O[C@H](C)[C@@H](O[C@H]3C[C@@](C)(O)[C@@H](OC(=O)CC(C)C)[C@H](C)O3)[C@H](N(C)C)[C@H]2O)[C@@H](CC=O)C[C@@H](C)C(=O)/C=C/C2OC2C[C@@H](C)OC(=O)C[C@H]1OC(C)=O (some centres not stated)			inactive	inactive	inactive	inactive	inactive	inactive	inactive	inactive	inactive	inactive	inactive	inactive	inactive			inactive	
O=C1/C(=C\c2cccs2)CCC/C1=C\c1cccs1		inactive		inactive	inactive	inactive	inactive	inactive	inactive	inactive	inactive	inactive	inactive	inactive	inactive	inactive	21.1 µM (active)	inactive	
CC(C)NCC(O)COc1ccccc1-n1cccc1 (configuration not stated)		inactive	inactive	inactive	inactive	inactive	inactive	inactive	inactive	inactive	inactive	inactive	inactive	inactive	inactive	inactive		inactive	
COc1ccc(C[C@@H](C)NC[C@H](O)c2ccc(O)c(NC=O)c2)cc1			inactive	inactive		inactive	inactive	inactive	inactive	inactive	inactive	inactive	inactive	inactive	inactive	inactive			inactive
